# Laboratory results as given in PubChem BioAssay.
# Unmarked numbers belong to inactive results. Active and inactive are the calls of the source.
# Assay: PSAC antagonists in infected red cells, primary screen, cell-based, P. falciparum Indochina, OD700, 1 h (AID 1154)
# Conditions: P. falciparum Indochina infected RBC osmotic lysis, higher = more signal, called active from +8 up or from −8 down
row,SMILES,z-score
1,O=C1C2C=CC(C(O)c3ccc(F)cc3)N(n3cnnc3)C2C(=O)N1Cc1ccccc1 (stereo not given),0.138
2,Cc1ccc(S[C@]2(C(=O)NCC(F)(F)F)CC(=O)N(Cc3ccccc3)[C@@H]2c2ccc(CO)cc2I)cc1,4.23
3,C=C(/C(=C/C[C@H](OC(C)=O)c1ccccc1OCCO)c1cc(C(=O)OC)ccc1OC)C(C)C,5.75
4,CC(C)N1C(=O)C[C@@](C(=O)NCCCN(C)C)(c2ccc([N+](=O)[O-])cc2)[C@H]1c1ccc(CO)cc1,3.55
5,COCCOC(=O)N1C(=O)[C@@]2(c3cc(C#Cc4ccc(OC)cc4)ccc31)[C@H](c1ccccc1OCCO)N1[C@H](c3ccccc3)[C@H](c3ccccc3)OC(=O)[C@H]1[C@@H]2C(=O)N1CCCCCCC1,0.999
6,O=C1NC(=O)C2C1C=CC(C(O)c1cccc3ccccc13)N2Nc1ccc(Cl)cc1Cl (stereo not given),1.98
7,C=CCNC(=O)[C@H]1[C@@H]2C(=O)O[C@@H](c3ccccc3)[C@@H](c3ccccc3)N2[C@@H](c2ccc(O)cc2)[C@]12C(=O)Nc1ccc(C#CC3(O)CCCCCC3)cc12,1.79
8,CCCC[C@@H]1C[C@H]1[C@@H](NC(=O)c1ccccc1)c1ccc(C(F)(F)F)cc1,-0.512
9,NC(=O)N1C(=O)C2C(C1=O)C1C=C(CCCO)C2C(c2cccs2)N1Cc1cccc(OC(F)(F)F)c1 (stereo not given),8.85 (active)
10,CCCC[C@@H]1C[C@H]1[C@@H](NC(=O)c1cccs1)c1ccc(C(F)(F)F)cc1,1.5
11,C=C(/C(=C/C[C@@H](OC(C)=O)c1cccc(OCCO)c1)c1cc(C(=O)OC)ccc1OC)C(C)C,9.43 (active)
12,CC(C)(C)OC(=O)CC[C@]1(C(=O)NCC(O)CO)N=C(c2ccc(OCCCO)cc2)O[C@H]1c1ccccc1 (stereo not given in full),19.9 (active)
13,CC(C)(C)N1CC=CC23O[C@@H]4C=CCCOC(=O)C4[C@H]2C(=O)N(CCO)[C@@H]3C1=O (stereo not given in full),0.901
14,COc1ccccc1CN1C(=O)c2ccccc2[C@](Cc2ccccc2I)(C(=O)NCC(F)(F)F)[C@@H]1c1ccc(CO)cc1,5.37
15,CCOC(=O)C[C@H]1[C@H](OC(=O)c2ccccc2-c2ccccc2)[C@@H](NC(=O)C2CCCCC2)c2cc(OCCCO)ccc2N1C(=O)Cc1ccc(OC)cc1,1.1
16,COC(=O)CCCCCCC(=O)Nc1ccc(NC(=O)CCCC[P+](c2ccccc2)(c2ccccc2)c2ccccc2)cc1,25.6 (active)
17,CN1C(=O)C2C=CC(C(O)COCc3ccccc3)N(N(c3ccccc3)c3ccccc3)C2C1=O (stereo not given),3.65
18,O=C1O[C@H](c2ccccc2)[C@H](c2ccccc2)N2[C@H]1[C@@H](C(=O)O)[C@]1(C(=O)Nc3ccc(C#CC4=CCCCC4)cc31)[C@H]2c1ccc(O)cc1,-2.37
19,CCOc1cc(C(O)C2C=CC3C(=O)N(c4ccccc4)C(=O)C3N2Nc2ccc(C#N)cc2)ccc1O (stereo not given),16.3 (active)
20,Cc1cc(C)cc(N2C(=O)CSC2c2cccc([N+](=O)[O-])c2)c1 (stereo not given),0.385
21,COCCOC(=O)N1C(=O)[C@@]2(c3cc(C#CC4(O)CCCCCC4)ccc31)[C@H](c1ccc(O)cc1)N1[C@H](c3ccccc3)[C@H](c3ccccc3)OC(=O)[C@H]1[C@@H]2C(=O)NC[C@H](O)c1ccccc1,1.14
22,C=CCN1C(=O)[C@@]2(CCS(=O)(=O)c3ccccc3)N=C(c3ccc(OCCCO)cc3)O[C@H]2c2ccccc21,29.9 (active)
23,CCOC(=O)C[C@H]1[C@H](OC(=O)c2cc3ccccc3oc2=O)[C@@H](NC(=O)c2ccc(-c3ccccc3)cc2)c2cc(OCCCO)ccc2N1C(=O)c1ccccc1,0.697
24,CCCCO[C@H]1C[C@H]2C(I)=C[C@@H]1C(=O)[C@]21CO1,-0.0445
25,[N-]=[N+]=NCc1ccccc1[C@H]1OC(c2ccc(OCCCO)cc2)=N[C@@]1(CCS(=O)(=O)c1ccccc1)C(=O)N1CCCCC1,25.6 (active)
